Bioassay records: PubChem, National Center for Advancing Translational Sciences (NCATS)
Most compounds without a hit are left out; they make up all but 15% or so of the library.
HCMV inh: blocks human cytomegalovirus replication; HFF cells, HCMV-luciferase reporter, 72 h; stronger effect = lower value; activity change, negative = inhibition, % at 57.5 µM; actives 4.5% (n = 410,000); in the data active = activity change below about -60%; inconclusive = no clear call, values can overlap the other calls; inactive = above about -39%
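Human foreskin fibroblasts infected with luciferase-reporter HCMV at MOI 1 PFU/cell, compounds at two doses. Luciferase measured 72 h post infection; normalized to buffer-only basal and Salinomycin (10uM) controls.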
Pf growth 48h: inhibits P. falciparum growth in the first generation, 48 h. actives 5.9% (n = 310,000). Potency, µM (titrated, usually from 28.7 µM), actives largely listed as inhibitors. P. falciparum luciferase growth in erythrocytes, 48 h. AID 504832
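Growth was read as firefly luciferase luminescence after a 48 h, 37 C, 5% CO2 exposure of compounds to reporter-bearing P. falciparum cultures (0.1% parasitemia, 2% hematocrit final) in Albumax-supplemented RPMI 1640.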
SARS PLP yeast: SARS-CoV PLP inhibition in yeast. S. cerevisiae expressing SARS-CoV PLpro, growth rescue. Potency, µM (titrated, usually from 32.9 µM), actives largely listed as activators. actives 0.19% (n = 330,000). AID 485353; calls by dose curve; also: nearly all actives have a fitted effect of over 55% in size
Sm TGR inh: inhibitors of Schistosoma mansoni thioredoxin glutathione reductase; Potency, µM (doses to about 114 µM), hits mostly inhibitors; purified TGR, DTNB reduction, TNB absorbance 405 nm; Q962Y6; actives 3% (n = 360,000); also: nearly all actives have a fitted effect of over 60% in size
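Kinetic colorimetric format: TGR-catalysed, NADPH-driven DTNB reduction monitored via TNB absorbance. Enzyme dispensed at 20 nM; compound exposure 15 min at room temperature before reaction start.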
Pf growth 96h: P. falciparum growth inhibition at 96 hours; P. falciparum luciferase reporter growth, 96 h; Potency, µM (top dose mostly 28.7 µM), usual class: inhibitors; actives 6.9% (n = 320,000); AID 504834
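Luminescence readout: decreased luciferase signal marks inhibited growth of reporter-expressing P. falciparum in infected red cells (2% hematocrit, 0.05% parasitemia final), exposed to compound two generations (96 h, 37 C, 5% CO2).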
HCV inhibitor: HCV inhibition; Huh7.5.1 HCVcc-Cre infection, luciferase reporter, 44 h; Potency, µM (top dose mostly 41.8 µM), hits mostly inhibitors; actives 3.4% (n = 340,000)
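Luciferase read-out (15 sec integration) after a 15 min room-temperature substrate step quantifies HCVcc-Cre infection. Cells, 1,000 per well, had compound added 4 h post-plating, then virus at ~0.5 moi, and were cultured 44 h.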
Numbers stand for hits; i = inactive; ? = inconclusive; nt = no result shown. Unless noted, calls follow the shape of the dose curve; as a rule, active = well fitted curve in the direction sought with a large enough effect; inconclusive = small, poorly fitted or top-dose-only effect, or another doubt; inactive = no such curve, though single readings can be large; an effect the other way counts as inactive or inconclusive.

SMILES	HCMV inh	Pf growth 48h	SARS PLP yeast	Sm TGR inh	Pf growth 96h	HCV inhibitor
COc1ccc(-n2c(=O)c3ccccc3n(Cc3ccccc3F)c2=O)cc1OC	i	?	i	i	i	i
COc1ccc(CN(CCC(c2ccccc2)c2ccco2)C(=O)c2ccco2)cc1 (stereo unspecified)	i	i	i	35µM	12µM	i
CCc1ccc(-n2c(C)nc3cc(C(=O)NCc4cccnc4)ccc32)cc1	?	?	i	i	?	?
O=C(CCSc1ccccc1)NC1CCCC1	i	i	i	i	i	i
N#Cc1cn(CCOc2ccccc2F)c2ccccc12	i	2.9µM	i	i	nt	i
Cc1ccc(C2C=C(c3ccccc3)Nc3nc(NS(=O)(=O)c4ccc(C)cc4)nn32)cc1 (stereo unspecified)	i	nt	nt	i	nt	nt
COc1ccc(C(=O)NCc2c(C)oc(C)c2C(=O)O)cc1	i	i	i	i	i	i
CC(=O)NC1=C(N(C)C2CCS(=O)(=O)C2)C(=O)c2ccccc2C1=O (stereo unspecified)	i	13µM	i	?	2.1µM	i
CCCN(CC(=O)Nc1ccccc1C)C(=O)c1cccc(S(=O)(=O)N2CCc3ccccc3C2)c1	i	?	i	i	?	22.4µM
CN(Cc1c(C(=O)N/N=C/c2ccc(O)cc2)nnn1-c1nonc1N)c1ccccc1	i	i	i	i	i	i
CN(Cc1cnc2nc(N)nc(N)c2n1)c1ccc(C(=O)NC(CCC(=O)O)C(=O)O)cc1 (stereo unspecified)	-97	nt	nt	nt	nt	?
CCN1CCN(C(c2ccccc2)c2c(O)cc(C)n(CCOC)c2=O)CC1 (stereo unspecified)	i	nt	nt	4µM	nt	nt
CCCC(=O)N1CCN(c2ccc(NC(=O)c3ccc([N+](=O)[O-])o3)cc2)CC1	-96.2	16.5µM	i	?	i	?
c1ccc(CNc2cccnc2)cc1	i	nt	nt	nt	nt	nt
COC(=O)CSc1ccc2nnc(-c3ccc(OC)c(OC)c3)n2n1	i	i	i	i	i	i
Cc1ccc(OCC(=O)NN=C2c3ccccc3-c3ccccc32)cc1	i	i	i	i	i	14µM
COC(=O)c1ccc(NC(=O)CCS(=O)(=O)c2ccc3c(c2)NC(=O)C(C)S3)cc1 (stereo unspecified)	i	i	i	i	i	i
COc1ccc(C)c2sc(N(Cc3cccnc3)C(C)=O)nc12	i	nt	nt	i	nt	nt
Nc1nc2c(nc(Br)n2[C@@H]2O[C@@H]3COP(=O)(O)O[C@H]3[C@H]2O)c(=O)[nH]1	i	nt	nt	nt	nt	i
CC(=O)Nc1ccc(-c2csc(Nc3cc(C)ccn3)n2)cc1	-61.5	i	i	i	i	?
COc1ccc(Nc2oc(COc3ccccc3OC)nc2C#N)cc1	-80	i	i	18µM	?	i
O=c1c(Br)c(Br)cnn1-c1ccccc1	-97	i	i	3.2µM	i	8.9µM
CC(=O)N1c2ccc(S(=O)(=O)NCC3CCC(C(=O)NCCC(C)C)CC3)cc2CC1C (stereo unspecified)	i	nt	nt	i	nt	nt
COCCNC(=O)/C(C#N)=C/c1c(F)cccc1Cl	-75	i	i	i	i	i
O=C(NCC(c1ccco1)N1CCCCC1)c1cccc(S(=O)(=O)Nc2ccc(F)cc2)c1 (stereo unspecified)	i	10µM	i	i	?	?
SMILES	HCMV inh	Pf growth 48h	SARS PLP yeast	Sm TGR inh	Pf growth 96h	HCV inhibitor
NC(=O)C1CCN(c2ncnc3c2c(-c2ccccc2)cn3-c2ccccc2)CC1	i	nt	i	i	10.4µM	i
COc1ccc(-n2c(Cc3cccn3C)nnc2SCC(=O)Nc2ccc(C(C)=O)cc2)cc1	i	nt	i	?	0.47µM	i
COCCNC(=S)N(CCc1c(C)[nH]c2ccc(Cl)cc12)Cc1cccs1	i	?	i	i	?	7.1µM
O=C(Nc1ccc(Oc2ccccc2)cc1)c1csc([C@@H]2O[C@H](CO)[C@@H](O)[C@H]2O)n1	-93	nt	nt	nt	nt	nt
Cc1nc(NC(=O)c2ccc(Cl)cc2)sc1-c1csc(Nc2cccc(F)c2)n1	nt	13µM	i	i	2.6µM	nt
COC(=O)C1=C(Nc2ccc(C)cc2)C=C(C)C(C(=O)OC)C1c1ccc(OC)cc1 (stereo unspecified)	i	4.1µM	i	i	?	?
Cc1cn(C2CCCO2)c(=O)nc1N (stereo unspecified)	i	nt	nt	nt	nt	i
